From PubChem BioAssay
Values without a mark were called inactive. Active and inactive are the calls of the source.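 How the source made its calls: active means z-score of at least 1.8 in each of two replicates, scored against plate mean and spread of sample wells; inactive means the rest.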

Assay: viability rescue of complex I mutant cybrids, primary screen, cell-based, galactose medium, ATP luminescence (AID 1645843);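 further: positive z means more ATP and so rescue of galactose-driven cybrid death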
Conditions: complex I mutant cybrid cells, 72 h, stronger effect = higher value

Going from `CC(=O)NCCC1CCN(C(=O)C(C)Oc2cc(C)c(Cl)c(C)c2)CC1` (stereo not given) to `CC[C@H](C)[C@H](N)C(=O)N1CCC(Cn2cc(C3CCCCC3)nn2)CC1`, the z-score falls from -0.5 to -0.81.

Going from `CCC(CO)n1cnc2sc3c(c2c1=O)CCCCC3` (stereo not given) to `CCN1CC(Cn2cnc3c(C)c(C)ccc3c2=O)CC1=O` (stereo not given), the z-score falls from 1.99 to -0.145.

First: NCCCNC1CCN(c2ccc(-c3cccc(F)c3)cc2)CC1
Second: CNCCCNC1CCN(c2ccc(-c3cccc(F)c3)cc2)CC1
The z-score of the first is lower: -1.31 for the first, -1.3 for the second.

Going from `CN(Cc1nc(-c2cccnc2)no1)C(=O)c1nc2ccccc2s1` to `Cc1nc(C(=O)N(Cc2cccnc2)Cc2ccc3c(c2)OCO3)cs1`, the z-score falls from 0.26 to -0.675.

Compared with `CCCN(C(=O)c1cccc(C#CC(C)(C)O)c1)C(CC)CC`, `CCCn1cc(-c2ccnc(NC(CC(C)(C)C)c3cccnc3)n2)c(C)n1` (stereo not given) is higher in z-score: -0.23 for the first, 1.13 for the second.

Going from `CC(O)c1cn(CC2CCN(C(=O)CC3CCCCCC3)CC2)nn1` (stereo not given) to `CCCCc1cn(C2CCN(C(=O)C3CCCCCC3)CC2)nn1`, the z-score falls from -0.54 to -0.56.

Compared with `CCn1cc(-c2cc(C(=O)N3CCN(C)C(=O)C3C)c3ccc(C)cc3n2)cn1` (stereo not given), `Cc1ccc2c(C(=O)N3CCCC3)cc(-c3cnn(C(C)C)c3)nc2c1` is lower in z-score: -0.19 for the first, -0.36 for the second.

Going from `c1ccc(-n2cc(-c3ccnc(NCc4cnc5ccccn45)n3)cn2)cc1` to `COc1ccccc1-c1noc(C(C)n2cccn2)n1` (stereo not given), the z-score rises from -1.09 to -0.115.

Going from `C=C1C2(C(=O)N3CCCC(COC)C3)CCC(C2)C1(C)C` (stereo not given) to `C=C1C(C)(C)[C@H]2CC[C@]1(C(=O)N1CCC(n3cc(CCCC)nn3)CC1)C2`, the z-score rises from -0.525 to 2.16.

Compared with `CCc1n[nH]c2c1CN(C(=O)c1cncc(C)c1)CC2`, `CCc1n[nH]c2c1CN(C(=O)c1cc(C)nc3ccc(F)cc13)CC2` is lower in z-score: 1.23 for the first, -0.42 for the second.

Compared with `Cc1cc(-c2ccccc2C(F)(F)F)nc(N)n1`, `Clc1cccn2c(-c3ccccc3OC3CCCC3)nnc12` is higher in z-score: -0.545 for the first, 0.365 for the second.

Compared with `O=c1cc(-c2ccccc2Cl)nc(-c2ccc(CN3CC[C@H](O)C3)cc2)[nH]1`, `Cc1nn(C)cc1-c1ccnc(N2CCN(Cc3ccc(F)cc3)C(=O)C2)n1` is higher in z-score: 0.305 for the first, 0.865 for the second.

First: CC(C)=CCC/C(C)=C/CNCCCc1ccncc1
Second: CC(CCCC(C)(C)O)CCNCC1CCN(c2ccccc2)C1 (stereo not given)
The z-score of the first is higher: -0.52 for the first, -0.605 for the second.

First: OCCCCCNCC1(N2CCOCC2)CCCCCC1
Second: O=C(CCC1CC1)Nc1ccnn1C1CCCCC1
The z-score of the first is lower: -0.47 for the first, 0.01 for the second.

First: CCCC(CCC)C(=O)N1CCC(n2cc(C3CC3)nn2)CC1
Second: CNCc1cn(C2CCN(CCC(C)CC(C)(C)C)CC2)nn1 (stereo not given)
The z-score of the first is higher: -0.125 for the first, -0.49 for the second.

Going from `CCn1ncc(NC(=O)Cn2cc(C)c(-c3ccc(Cl)s3)n2)n1` to `CCN(C(=O)c1cc(-c2cnc(C(C)C)nc2)nc2cc(F)ccc12)C(C)C`, the z-score falls from -0.01 to -0.47.

Compared with `CC1(C)C2(c3nc(Cc4c(F)cccc4Cl)no3)CC[C@@]1(C)C(=O)O2`, `COc1cc(OC2(C(=O)O)CCSCC2)ccc1CN1CCCNCC1` is higher in z-score: -0.525 for the first, -0.23 for the second.

First: CC(CC12CC3CC(CC(C3)C1)C2)n1cnc2nccnc2c1=O (stereo not given)
Second: CC(C)CN1CCN(Cc2ccco2)C(CCO)C1 (stereo not given)
The z-score of the first is higher: 1.54 for the first, -0.595 for the second.

Going from `COC(=O)c1ccccc1C(=O)N1CCNC(=O)C1Cc1ccccc1` (stereo not given) to `Cc1cc(C)c(CN[C@@H](C)C(C)C)c(C)c1CO`, the z-score falls from -0.485 to -0.51.

With `COc1cccc2ccc(-c3ccc(C(C)=O)cc3)nc12` the z-score was 2.67 (active).
With `CCn1cnc(NC(=O)NC2CCN(Cc3ccncc3)CC2)n1` the z-score was 3.54 (active).
